From PubChem BioAssay AID2782 (National Center for Advancing Translational Sciences (NCATS), 2010)
Inconclusive results are not listed. Values without a mark were called inactive. Calls of active or inactive are those of the source. The call rests on the fitted dose curve; in most records, active means well fitted inhibition curve with a large enough effect in the polarisation, with a control signal flat (not every such curve was filed as active); inconclusive means small, poorly fitted or top-dose-only effect, or effect the other way, or a change in a side signal; inactive means no such curve, though single readings can be large or run the other way; the % refers to the polarisation.

assay: Confirmation of Inhibitors Targeting the Menin-MLL Interaction in MLL Related Leukemias: Competition With Texas Red Labeled MLL-derived Mutant Peptide; settings: fluorescence polarization, Texas Red MLL peptide displacement; series mostly up to 94.6 µM; FP change, negative = inhibition: at the top concentration
Outline: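 FP competition using menin at 200 nM with Texas Red-labeled mutant MLL peptide (50 nM) plus fluorescein MLL-w.t. peptide (25 nM) in 50 mM Tris-HCl pH 7.5, 50 mM NaCl, 1 mM DTT, 0.05% BSA; compound added, 1 hr ambient; polarization read per label.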
On the % scale 0 is the no-effect control and ±100 the full control effect; potency means the concentration at half of the fitted maximal effect.

Structure (SMILES)	Potency	FP change, negative = inhibition
N=C1c2ccccc2CN1c1ccc(N2CCOCC2)c(S(=O)(=O)Nc2ccc(Cl)cc2)c1	141 µM (active)	
COc1cccc(OC)c1NC(=O)CN1CCN(C)CC1		-8.94%
C[N+]1(CCNC(=O)/C=N/O)CCCCC1		-11.8%
CCCCCC1CCC(C(=O)NCCN2CCOCC2)CC1 (stereo not drawn)		17.5%
CCOC(=O)N1CCN(CCC(=O)c2ccc(Br)cc2)CC1		3.33%
CN(C)CCCOc1ccc2c(c1)Sc1ccccc1CC2=O	141 µM (active)	
COc1ccc(/C=C(\C#N)C(=O)NCc2ccccc2)cc1		14.8%
CCOc1cc(CNCCc2ccc(S(N)(=O)=O)cc2)ccc1OCc1ccccc1	70.8 µM (active)	
O=C(CCn1nc(-c2ccccc2)ccc1=O)N1CCN(c2ccccn2)CC1		19.1%
O=C(O)CCC(=O)Nc1ccc(SSc2ccc(NC(=O)CCC(=O)O)cc2)cc1		0.124% [at 288 µM]
O=C1NC(=S)N/C1=C/c1ccc2ccccc2c1		40.9% [at 288 µM]
CC(c1ccncn1)N(C)Cc1nc(-c2ccc(C(F)(F)F)cc2)no1 (stereo not drawn)		15%
Cc1ccccc1-c1cncnc1NC1CCNCC1	126 µM (active)	
Cc1c(F)cccc1NS(=O)(=O)c1ccc2c(c1)c(C)cc(=O)n2C		-11.4%
O=C(C1CCCN(Cc2cccc(Cl)c2)C1)N1CCCCC1 (stereo not drawn)		17.5%
Cc1nc(C)c(-c2ccc(SCc3ccccc3F)nn2)s1		20.8%
CCCCn1c(SCC(=O)NCc2ccc(OC)c(C(=O)O)c2)nc2cc(S(N)(=O)=O)ccc21		-17.1% [at 288 µM]
COc1ccccc1C(=O)Nc1ccnn1C1CCN(CC2CC=CCC2)CC1 (stereo not drawn)	126 µM (active)	
